Compound activity as filed in PubChem.
A selection: hits, their analogues and other compounds. The true share with any hit is near 5.4%.
VACV mCherry inh = inhibitors of vaccinia virus infection (mCherry reporter signal); Potency, µM (titrated, usually from 36.5 µM), inactives show at the highest dose activity change, negative = inhibition, actives largely listed as inhibitors; 310,000 compounds, 0.63% hits; Vaccinia virus mCherry reporter infection, fluorescence; calls by dose curve; tested in A549 cells; also: nearly all actives have a fitted effect of over 35% in size
FMDV antiviral = antivirals against foot and mouth disease virus; 410,000 compounds, 1.2% hits; AID 1159524; FMDV antiviral cell-based qHTS; Potency, µM (series often up to 57.9 µM), inactives show at the highest dose activity change, negative = inhibition, usual class: inhibitors; calls by dose curve; tested in HEK293T cells; also: read-out not given here; nearly all actives have a fitted effect of over 45% in size
Marburg entry inh = blocks Marburg virus binding to or entry into cells; 300,000 compounds, 1.8% hits; Marburg virus pseudotyped entry inhibition, cell reporter; Potency, µM (titrated, usually from 37.8 µM), for inactives: at the top dose activity change, negative = inhibition, hits mostly inhibitors; AID 540276; calls by dose curve; tested in HEK293 cells
Sm TGR inh = inhibitors of Schistosoma mansoni thioredoxin glutathione reductase; Potency, µM (titrated, usually from 114 µM), without a hit: at the top dose activity change, negative = inhibition, actives largely listed as inhibitors; AID 485364; purified TGR, DTNB reduction, TNB absorbance 405 nm; 360,000 compounds, 3% hits; Q962Y6; active = well fitted inhibition curve with a large enough effect; inconclusive = small, poorly fitted or top-dose-only effect; inactive = no such curve, though single readings can be large or run the other way; also: nearly all actives have a fitted effect of over 60% in size
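Kinetic colorimetric format: TGR-catalysed, NADPH-driven DTNB reduction monitored via TNB absorbance. Enzyme dispensed at 20 nM; compound exposure 15 min at room temperature before reaction start.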
VACV Venus inh = inhibitors of vaccinia virus (Venus reporter) | Vaccinia virus Venus reporter expression, fluorescence | Potency, µM (highest dose often 36.5 µM), for the others: top-dose activity change, negative = inhibition, usual class: inhibitors | 330,000 compounds, 0.46% hits | AID 720580; calls by dose curve; tested in A549 cells; also: nearly all actives have a fitted effect of over 30% in size
LASV entry inh = inhibitors of Lassa virus binding or cell entry; Lassa virus pseudotype entry inhibition, cell reporter; Potency, µM (highest dose often 37.9 µM), for the others: top-dose activity change, negative = inhibition, actives largely listed as inhibitors; 300,000 compounds, 1.2% hits; AID 540256; calls by dose curve; tested in HEK293 cells; also: nearly all actives have a fitted effect of over 50% in size
Numbers without * were called inactive; i = inactive; ? = inconclusive; / = not tested or not shown; [ ] = dose if it differs, or a comment. % is scaled to controls: 0 for no effect and ±100 for the full control effect; potency is read from the fitted curve at half-maximal effect.

SMILES	VACV mCherry inh	FMDV antiviral	Marburg entry inh	Sm TGR inh	VACV Venus inh	LASV entry inh
CCN(CC)S(=O)(=O)c1cccc(NC(=O)/C=C/c2cccc([N+](=O)[O-])c2)c1	?	17.8µM*	?	2.9%	?	?
C/C=C\C=C/C(=O)Nc1cccc(C2=NOC3(C2)C[C@@H](C(N)=O)N(C(=O)COc2ccc(Cl)cc2)C3)c1 (some centres undefined)	i	0.0%	/	3.16µM*	-19.2%	/
CC(NC(=O)c1ccco1)c1nnc2n1CCN(Cc1ccc(Cl)cc1)CC2 (centres undefined)	-13.2%	1.9%	/	/	-4.6%	/
COc1ccc(C2C3=C(CCCC3=O)N(CC(=O)O)C3=C2C(=O)CCC3)cc1Cl	i	-8.5%	9.6%[46.1 µM]	50.1µM*	-7.9%	-3.2%[46.1 µM]
COc1ccc(S(=O)(=O)NCC(c2ccco2)N2CCOCC2)cc1C (centres undefined)	-12.8%	12.0%	/	-5.6%	-10.1%	-5.2%[46.1 µM]
COc1cccc(C2=CC(c3ccccc3)n3nnnc3N2)c1 (centres undefined)	?	/	?	-3.2%	-19.1%	?
CSc1nnc(NC(=O)c2nc(S(=O)(=O)Cc3ccccc3)ncc2Cl)s1	-1.4%	6.31µM*	?	12.6µM*	-2.3%	?
CS(=O)(=O)CCNCc1nc(-c2ccc3ncnc(Nc4ccc(OCc5cccc(F)c5)c(Cl)c4)c3c2)cs1	/	8.8%	/	/	/	/
COc1cccc(Cn2c(C)c(CNCc3cccc(C)c3)c(C(=O)O)c2C)c1	-2.0%	25.0%	1.0%[46.1 µM]	-14.0%	-3.9%	?
CCc1cccc2c(C(=O)C(NC(C)CC)c3ccccc3)c[nH]c12 (centres undefined)	?	-16.2%	11.6µM*	12.8%	-3.9%	16.4µM*
O=C(NNC(=O)c1cccc(S(=O)(=O)N2CCc3ccccc32)c1)c1ccccc1	-29.0%	0.0%	?	-17.7%	?	?
C[CH2][Hg][S]c1ccccc1C(=O)O	?	28.2µM*	/	/	11.2µM*	/
Cc1ccccc1C(=O)NC1CCN(CC(=O)Nc2ccc(N(C)C)cc2)CC1	/	5.0%	/	39.8µM*	/	/
COc1ccc(-c2ccc(CCC(=O)O)n2CC2CCCO2)cc1 (centres undefined)	?	24.6%	?	35.5µM*	-16.5%	?
CSc1nc(N(C)NC(=O)c2ccc(F)cc2)c2ccccc2n1	/	-5.3%	1.26µM*	12.0%	?	?
Cc1cc(F)ccc1S(=O)(=O)NCC(c1ccco1)S(=O)(=O)c1cccs1 (centres undefined)	-8.7%	58.7%	/	0.1µM*	-7.1%	-6.2%[46.1 µM]
CC1=C(C(=O)N2CCOCC2)C(c2ccc(O)cc2)NC(=S)N1 (centres undefined)	i	-14.6%	2.7%	2.6%	-4.9%	-0.1%
O=C(COC(=O)/C=C/c1ccco1)NCc1ccccc1Cl	i	16.1%	7.7%[46.1 µM]	17.8µM*	-0.1%	4.2%[46.1 µM]
C=CCN1CCc2cccc3c2[C@H]1Cc1ccc(O)c(O)c1-3	?	-14.4%	?	1.58µM*	-8.7%	?
Cc1nc(CNC(=O)CC2C(=O)NCCN2Cc2ccoc2)nc2c1CCCC2 (centres undefined)	/	5.7%	/	14.1µM*	/	/
CCOc1ccc2nc(N3CCCC(C(=O)Nc4cccc(Cl)c4C)C3)sc2c1 (centres undefined)	-8.2%	26.9%	?	4.4%	-4.1%	/
COc1ccc(CNc2ncnc3ccc(-c4ccccc4CN(C)C)cc23)c(OC)c1	-25.0%	2.9%	/	/	?	/
Cc1cc(Cl)cc(Cl)c1OCC(=O)NCc1ccco1	/	-14.6%	15.3%	39.8µM*	/	-3.4%
CSc1cccc(NC(=S)N2CCC(N(C)C3CCCCC3)CC2)c1	?	-18.7%	-18.4%[46.1 µM]	44.7µM*	-19.1%	-31.8%
Nc1nc(NCc2cccc(Cl)c2)c2[nH]cnc2n1	-19.2%	/	/	/	-18.4%	/
SMILES	VACV mCherry inh	FMDV antiviral	Marburg entry inh	Sm TGR inh	VACV Venus inh	LASV entry inh
Cc1ccc(CN(C)C(=O)CC2C(=O)NCCN2CC2CCCCC2)cc1 (centres undefined)	-5.9%	-17.4%	7.8%[46.1 µM]	?	13.1%	2.0%[46.1 µM]
Cc1cccc(-n2c3nc(=O)[nH]c(=O)c-3cc3ccc(Cl)cc32)c1C	-19.8%	?	?	-3.7%	-19.5%	-0.4%[46.1 µM]
CC1=CC(C)(C)Nc2ccc(OC(=O)C(C)N3C(=O)c4ccccc4C3=O)cc21 (centres undefined)	/	28.2µM*	?	-9.7%	/	?
Cc1ccccc1N(C(=O)CCCC(=O)Nc1ccccn1)C(C(=O)NC1CCCC1)c1ccc(O)cc1 (centres undefined)	i	89.8%	-30.0%[46.1 µM]	-21.3%	-11.8%	?
CC(C)Cn1nc(NS(=O)(=O)c2ccccc2)c2cc3ccccc3nc21	/	41.0%	5.8%	-3.1%	/	4.1%
Cc1cccc(NC(=O)c2nc(S(C)(=O)=O)ncc2Cl)c1	-14.7%	25.1µM*	/	4.47µM*	-10.0%	?
O=C1CC(N(O)c2ccccc2)C(=O)N1c1ccc(Cl)c(Cl)c1 (centres undefined)	/	10.6%	/	?	/	/
Fc1ccc(NC2=NCCCCC2)cc1	-7.3%	-6.4%	-5.0%[46.1 µM]	-0.2%	-2.6%	/
COc1ccc(N/C(=C/[N+](=O)[O-])SC)cc1	i	-20.3%	-0.8%[46.1 µM]	?	-8.6%	?
Cc1ccc2c(c1)N/C(=C(\C=C(/Cl)[N+](=O)[O-])[N+](=O)[O-])N2	/	/	/	8.91µM*	/	/
O=C(CCNc1ccc(F)c(Cl)c1)c1ccco1	?	/	1.8%	8.91µM*	?	-13.7%
CC1(C)S[C@@H]2C(C(=O)O)NC(=O)N2C1C(=O)O (some centres undefined)	i	/	/	/	-21.2%	/
O=C(Nc1cccc(-c2nc3ccccc3s2)c1)c1ccc2c(c1)OCO2	-0.5%	/	12.2%	5.1%	-20.9%	4.5%
CCCCC#C[C@@H]1C=C[C@H](Oc2ccc(C(=O)OC)cc2)[C@@H](COC(=O)OCC)O1	/	/	16.2%[14.2 µM]	/	/	/
C/C(CCc1oc2c(Br)cc(Br)cc2c1-c1ccc(C)o1)=N\O	i	/	-12.0%	15.8µM*	-2.1%	-3.5%
COc1ccc(-c2nc(-c3ccccc3)c(-c3ccc(F)cc3)[nH]2)c(OC)c1C	-7.2%	-13.2%	-10.7%[46.1 µM]	-2.2%	-10.0%	3.1%[46.1 µM]
O=S1(=O)c2ccccc2N(Cc2ccccc2Cl)c2ccccc21	-5.0%	?	/	1.2%	-5.5%	5.5%[46.1 µM]
O=C(NCC(c1ccco1)S(=O)(=O)c1ccc(Cl)cc1)c1ccccc1F (centres undefined)	-4.7%	19.7%	/	2.51µM*	-8.0%	-0.6%[46.1 µM]
c1ccc(-c2nnc(SCc3nnc(-c4cccs4)o3)o2)cc1	/	-7.9%	?	-22.2%	7.08µM*	-0.8%
COc1ccccc1C(=O)N1CCCC(c2nc(SCCN3CCOCC3)ncc2C)C1 (centres undefined)	-10.9%	-2.4%	/	/	-0.3%	/
Cc1ccc(/C=N/NS(=O)(=O)c2ccccc2)o1	i	70.1%	22.5%	-12.8%	1.8%	5.0%
